Assay results as given in PubChem BioAssay (EPA / NIEHS).
Results filed as inconclusive are left out. Activity calls are given as the source filed them. Rule for the calls, unless noted: active = hit-call score of the fitted dose curve at least 0.9, where 1 is the maximum; inactive = score below 0.9.

Assays:
[1] = CCTE_Mundy_HCI_Cortical_NOG_NeuriteLength: CCTE's Neurite Outgrowth Assay in rat cortical cells for Neurite Length, Mundy Lab (AID 2284213)
Outline: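 First, rat primary cortical cells were plated and, 2 h later, given test chemical as a 1/10 dilution. Finally, βIII-tubulin immunostaining enabled automated imaging of neurite length.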

[2] = CCTE_Mundy_HCI_Cortical_Synap_Neur_Matur_NeuriteLength: CCTE's Synaptogenesis and Neurite Maturation Assay in rat cortical cells for Neurite Length, Mundy Lab (AID 2284214)
Outline: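 DMSO-normalised neurite length, from high-content imaging of anti-MAP2-stained rat cortical cells fixed at DIV 12. Glia were suppressed with AraC (DIV 5) before chemical exposure from DIV 7.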

[3] = CCTE_Mundy_HCI_Cortical_Synap_Neur_Matur_SynapseCount: CCTE's Synaptogenesis and Neurite Maturation Assay in rat cortical cells for Synapse Count, Mundy Lab (AID 2284218)
Outline: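 Endpoint: synapses/neuron by HCI (synaptophysin puncta on MAP2-labelled neurites, Hoechst nuclei). Rat primary cortical cells, AraC DIV 5, dosed DIV 7, fixed DIV 12; DMSO negative control.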

[4] = CCTE_Mundy_HCI_Cortical_Synap_Neur_Matur_NeuriteCount: CCTE's Synaptogenesis and Neurite Maturation Assay in rat cortical cells for Neurite Count, Mundy Lab (AID 2284222);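 note: exposure from day 7 to day 12 in vitro with readout at day 12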
Outline: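 Primary rat cortical cells were plated, treated with AraC at DIV 5, then exposed to chemicals from DIV 7 through DIV 12. After fixation and immunostaining for MAP2 and synaptophysin, imaging quantified neurites, with DMSO as the negative control.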

[5] = CCTE_Mundy_HCI_Cortical_Synap_Neur_Matur_CellBodySpotCount: CCTE's Synaptogenesis and Neurite Maturation Assay in rat cortical cells for Cell Body Spot Count, Mundy Lab (AID 2284223)
Outline: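 Primary rat cortical cultures, AraC added at DIV 5; dosed DIV 7 through DIV 12 […]. Fixed, stained for MAP2 and synaptophysin with Hoechst; cell body-associated synaptophysin puncta per neuron counted by high-content imaging, loss vs DMSO.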

[6] = CCTE_Mundy_HCI_hNP1_Pro_ResponderAvgInten: CCTE's Proliferation Assay in human neuroprogenitor cells, Mundy Lab (AID 2284224; active = hit-call score of the fitted dose curve at least 0.9, where 1 is the maximum;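 note: human neural progenitor cells hNP1 derived from WA09 embryonic stem cells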)
Outline: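 Proliferation was scored as BrdU labelling intensity in human neural progenitors derived from WA09 embryonic cells, measured 26.25 hours after chemical dosing. Activity was fitted relative to DMSO.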

[7] = UKN2_HCS_IMR90_cell_viability: Viability Assessment in the University of Konstanz (UKN) Leist Lab Neural Crest Cell Migration Assay in human induced IMR90 Pluripotent Stem Cells (UKN2) (AID 2284233);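 note: cells exposed to compound for 24 h after a 24 h migration phase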
Outline: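 After calcein-AM/Hoechst staining, viability is quantified by high-content fluorescence imaging, relative to DMSO, in iPSC (IMR90)-derived neural crest cells. Exposure lasts 24 h, starting after a 24 h migration period on PLO/laminin/fibronectin coating.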

[8] = CCTE_Mundy_HCI_Cortical_NOG_NeuronCount: CCTE's Neurite Outgrowth Assay in rat cortical cells for Neuron Count, Mundy Lab (AID 2284236; active = hit-call score of the fitted dose curve at least 0.9, where 1 is the maximum;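 note: neurons counted by imaging betaIII-tubulin and Hoechst stained cortical cells; cells exposed to compound for about 48 hours before fixation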)
Outline: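 Read-out: neuron number by high-content imaging of betaIII-tubulin (Alexa Fluor-488) and Hoechst-labelled rat primary cortical cells.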

[9] = CCTE_Mundy_HCI_Cortical_NOG_BPCount: CCTE's Neurite Outgrowth Assay in rat cortical cells for Branch Point Count, Mundy Lab (AID 2284237)
Outline: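 Measured 50.33 h after dosing, this morphology endpoint uses rat primary cortical cultures labelled for betaIII-tubulin. Branch points are quantified by high-content imaging, with DMSO as negative control and baseline.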

[10] = CCTE_Mundy_HCI_hNP1_Casp3_7: CCTE's Caspase-Glo 3/7 Assay in human neuroprogenitor cells for Apoptosis, Mundy Lab (AID 2284240)
Outline: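 Apoptosis is scored by activated caspase-3/7 luminescence in WA09-derived neural progenitor cells, measured 26.5 h after chemical dosing. Values represent gain of signal relative to DMSO vehicle.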

[11] = CCTE_Mundy_HCI_Cortical_Synap_Neur_Matur_NeuronCount: CCTE's Synaptogenesis and Neurite Maturation Assay in rat cortical cells for Neuron Count, Mundy Lab (AID 2284242; active = hit-call score of the fitted dose curve at least 0.9, where 1 is the maximum)
Outline: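 Measured at DIV 12: fluorescently labelled neurons (Hoechst nuclei, MAP2) in rat primary cortical cultures, counted by high-content imaging. AraC suppressed glia from DIV 5; DMSO served as negative control.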

[12] = IUF_NPC2a_radial_glia_migration_120hr: Leibniz Research Institute for Environmental Medicine (IUF) 120-hour Neural Progenitor Cell Migration Assay for Radial Glia Migration (NPC2a) (AID 2284298)
Outline: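 Human fetal-cortex neural progenitor spheres (0.3 mm) plated on poly-D-lysine/laminin in N2 differentiation medium, exposed 120 h at 37C with half-medium renewal at day 3. Radial glia migration distance (um) measured from Hoechst-stained nuclei images; DMSO baseline.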

[13] = IUF_NPC2a_radial_glia_migration_72hr: Leibniz Research Institute for Environmental Medicine (IUF) 72-hour Neural Progenitor Cell Migration Assay for Radial Glia Migration (NPC2a) (AID 2284299)
Outline: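 Spheres of human primary neural progenitors migrate on poly-D-lysine/laminin under compound exposure at 37C, 5% CO2. The 72 h radial glia migration distance comes from brightfield images, measured manually.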

[14] = IUF_NPC3_neuronal_differentiation_120hr: Leibniz Research Institute for Environmental Medicine (IUF) 120-hour Neuronal Differentiation Assay (NPC3) (AID 2284301)
Outline: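 Value is percent TUBB3-positive neurons among Hoechst-stained nuclei in the migration area, scored by trained CNN after 120 h differentiation. Primary hNPC spheres on poly-D-lysine/laminin, N2 medium, continuous dosing from day 0, half-refeed day 3; DMSO reference.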

[15] = IUF_NPC4_neurite_length_120hr: Leibniz Research Institute for Environmental Medicine (IUF) 120-hour Neuronal Morphology Assay for Neurite Length (NPC4) (AID 2284302)
Outline: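 Neurite length, the mean in um across TUBB3-stained neurons, is derived by skeletonization of high-content images after 120 h differentiation. Compound exposure, 7 concentrations plus solvent control, ran from plating of hNPC spheres on poly-D-lysine/laminin, with medium half-replaced on day 3.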

[16] = IUF_NPC5_oligodendrocyte_differentiation_120hr: Leibniz Research Institute for Environmental Medicine (IUF) 120-hour Oligodendrocyte Differentiation Assay (NPC5) (AID 2284304; active = hit-call score of the fitted dose curve at least 0.9, where 1 is the maximum;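 note: primary human fetal neural progenitor spheres plated to migrate and differentiate; share of O4-positive cells among Hoechst nuclei found by CNN image analysis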)
Outline: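 Human fetal neural progenitor spheres (0.3 mm) plated on poly-D-lysine/laminin in N2 differentiation medium and exposed for 120 h at 7 concentrations, with half-medium renewal at day 3. O4-positive cells identified by CNN, expressed as percent of Hoechst nuclei.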

[17] = IUF_NPC4_neurite_area_120hr: Leibniz Research Institute for Environmental Medicine (IUF) 120-hour Neuronal Morphology Assay for Neurite Area (NPC4) (AID 2284305; active = hit-call score of the fitted dose curve at least 0.9, where 1 is the maximum)
Outline: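 Neurite area (pixels, nuclei excluded) of TUBB3-positive neurons from hNPC spheres differentiating 5 days under continuous exposure at 37 C, 5% CO2. High-content imaging; loss of signal versus DMSO control across 7 concentrations.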

[18] = IUF_NPC2-5_cytotoxicity_120hr: Cytotoxicity Assessment at 120 hours in the Leibniz Research Institute for Environmental Medicine (IUF) Neural Progenitor Cell Migration and Differentiation Assay (NPC2-5) (AID 2284307; active = hit-call score of the fitted dose curve at least 0.9, where 1 is the maximum)
Outline: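 Human fetal (GW 16-19) neural progenitor spheres (0.3 mm) plated on poly-D-lysine/laminin in N2 differentiation medium, exposed 120 h with half-medium renewal at day 3; 7 concentrations plus solvent control, DMSO ≤0.1%. LDH release in supernatant read by resorufin fluorescence.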

[19] = IUF_NPC2-5_cell_number_120hr: Cell Number Assessment at 120 hours in the Leibniz Research Institute for Environmental Medicine (IUF) Neural Progenitor Cell Migration and Differentiation Assay (NPC2-5) (AID 2284308);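 note: count of Hoechst-stained nuclei in migration zone around plated human neural progenitor spheres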
Outline: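 Human fetal neural progenitor spheres (0.3 mm) plated on poly-D-lysine/laminin in N2 differentiation medium, exposed five days across 7 concentrations with half-medium refresh at day 3. Hoechst-positive nuclei counted in migration area at 120 h, relative to DMSO.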

[20] = IUF_NPC2-5_viability_120hr: Viability Assessment at 120 hours in the Leibniz Research Institute for Environmental Medicine (IUF) Neural Progenitor Cell Migration and Differentiation Assay (NPC2-5) (AID 2284312)
Outline: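 Alamar blue resorufin fluorescence read after 5 days of differentiation, with compound present from day 0 and replenished at day 3. Primary hNPC spheres on laminin-coated plates, 37C; seven concentrations plus solvent control, fitted against DMSO.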

[21] = IUF_NPC1_cytotoxicity_72hr: Cytotoxicity Assessment at 72 hours in the Leibniz Research Institute for Environmental Medicine (IUF) Neural Progenitor Cell Proliferation Assay (NPC1) (AID 2284332; active = hit-call score of the fitted dose curve at least 0.9, where 1 is the maximum;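 note: rising LDH signal means more cytotoxicity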)
Outline: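 Readout is fluorescence from LDH-dependent resazurin conversion, sampled from culture medium after compound contact lasting 72 h. Each well holds one 0.25-0.35 mm human progenitor sphere kept at 37C, 5% CO2 with EGF and FGF.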

[22] = CCTE_Mundy_HCI_iCellGluta_NOG_NeuronCount: CCTE's Neurite Outgrowth Assay in iCellGluta cells for Neuron Count, Mundy Lab (AID 2284340; active = hit-call score of the fitted dose curve at least 0.9, where 1 is the maximum;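 note: cells fixed about 48 h after compound addition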)
Outline: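 Neuron count read by automated high-content imaging of Hoechst 33342 and betaIII-tubulin/Alexa Fluor-488 labelling in human iPSC glutamatergic neurons. Activity fitted relative to DMSO.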

[23] = CCTE_Mundy_HCI_iCellGluta_NOG_NeuriteCount: CCTE's Neurite Outgrowth Assay in iCellGluta cells for Neurite Count, Mundy Lab (AID 2284342; active = hit-call score of the fitted dose curve at least 0.9, where 1 is the maximum;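 note: chemical exposure about 48 hours starting 2 hours after plating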)

Measured: outcome

CCOP(=O)(Oc1cnc(C(C)(C)C)nc1)OC(C)C (stereo not drawn)
inactive: all assays above
